From PubChem BioAssay

Experiment: binders from COS7 lysate, DM2A8 probe, primary screen, torsin A project, cell lysate, small-molecule microarray, fluorescence 635/667 (AID 1065)
Conditions: higher = more signal, COS7 lysate expressing mutant human TOR1A

SMILES | composite z-score
O=C1C[C@]2(c3ccc([N+](=O)[O-])cc3)C(=O)N(CC(F)(F)F)c3cc(CO)ccc3[C@H]2N1CC12CC3CC(CC(C3)C1)C2 | 0.0228
N#Cc1ccc(NN2C(C(O)c3cccs3)C=CC3C(=O)N(c4ccccc4)C(=O)C32)cc1 (stereo not given) | 0.145
COCCOC(=O)N1C(=O)[C@@]2(c3cc(C#CCNC(N)=O)ccc31)[C@H](C(=O)N1CCc3cc(OC)c(OC)cc3C1)[C@H]1C(=O)O[C@H](c3ccccc3)[C@H](c3ccccc3)N1[C@@H]2c1ccc(OCCO)cc1 | 0.388
CC(=O)Nc1cc(Br)ccc1C(=O)O | -0.387
C=CCOC(=O)[C@@H]1[C@H]2C(=O)O[C@H](c3ccccc3)[C@H](c3ccccc3)N2[C@H](c2ccc(OCCOC(=O)[C@@H]3C[C@@H]4C(=O)N[C@@H](Cc5ccccc5)C(=O)N4[C@@H]3c3cccc(OCCO)c3)cc2)[C@@]12C(=O)Nc1ccc(I)cc12 | 0.63
[N-]=[N+]=NCc1ccccc1C[C@]1(C(=O)O)N=C(c2ccc(OCCCO)cc2)O[C@H]1c1ccccc1CN=[N+]=[N-] | 0.169
NCCCCCNC(=O)[C@H]1C[C@H]2C(=O)NCC(=O)N2[C@H]1c1cccc(OCCO)c1 | 0.759
COc1cc2c(cc1OC)CN(C(=O)[C@@H]1[C@H]3C(=O)O[C@H](c4ccccc4)[C@H](c4ccccc4)N3[C@H](c3ccccc3OCCO)[C@@]13C(=O)Nc1ccc(C#CCNC(N)=O)cc13)CC2 | 0.586
C=C(COC)C(=O)CC[C@H](OC(C)=O)c1cccc(OCCO)c1 | 1.66
CCOC(=O)C[C@H]1[C@H](OC(=O)Cc2ccc3c(c2)OCO3)[C@@H](NC(=O)C2CCCCC2)c2cc(OCCCO)ccc2N1C(=O)Cc1ccc(OC)cc1 | 0.0664
COCCOC(=O)N1C(=O)[C@@]2(c3cc(C#CCNC(N)=O)ccc31)[C@H](c1ccc(OCCO)cc1)N1[C@H](c3ccccc3)[C@H](c3ccccc3)OC(=O)[C@H]1[C@@H]2C(=O)N1CCc2cc(OC)c(OC)cc2C1 | -0.0389
COCCOC(=O)N1C(=O)[C@@]2(c3cc(C#CC4(O)CCCCCC4)ccc31)[C@H](C(=O)N1CCCCCCC1)[C@H]1C(=O)O[C@H](c3ccccc3)[C@H](c3ccccc3)N1[C@@H]2c1ccccc1OCCO | 0.859
C=C(COC)/C(=C/C[C@H](OC(=O)c1ccncc1)c1cccc(OCCO)c1)c1cc(C(=O)OC)ccc1OC | 0.635
COc1c(C)cc(-c2cc3c(c(-c4ccc(Oc5ccccc5)cc4)n2)[Si](C(C)C)(C(C)C)OC3)cc1C | -0.0685
CCOC(=O)C1=CCC(c2ccc(C#N)cc2)N(S(=O)(=O)c2ccc(C)cc2)C1 (stereo not given) | 0.359
CCOC(=O)C1=C[C@@H](C(C)C)N(S(=O)(=O)c2ccc(C)cc2)[C@H]1c1ccc(C(C)C)cc1 | 0.352
CCOC(=O)C1=CCC(C(C)(C)C)N(S(=O)(=O)c2ccc(C)cc2)C1 (stereo not given) | 2.2
CCCCC=C[C@@H](NC(=O)c1ccco1)c1ccccc1 | 0.0908
CC(C)(C)N1CC=CC23O[C@@H]4C=CCOC(=O)[C@@H]4[C@H]2C(=O)N(CCCCCO)[C@@H]3C1=O (stereo not given in full) | -0.555
O=C1C=CC(=O)[C@@H]2CC(COc3ccccc3)=C3[C@@H](CCc4ccccc4)OB(O)C[C@@H]3[C@H]12 | 2.47
Cc1ccccc1C(O)C1C=CC2C(=O)N(C)C(=O)C2N1N1CCCCC1 (stereo not given) | 0.831
CCOC(=O)C[C@H]1[C@H](OC(=O)c2ccc(C(=O)c3ccccc3)cc2)[C@@H](NC(=O)C2CCCCC2)c2cc(OCCCO)ccc2N1C(=O)c1ccccc1 | -0.248
Cc1ccc(S[C@]2(C(=O)NCC(C)C)CC(=O)N(Cc3ccccc3Cl)[C@@H]2c2ccc(CO)cc2)cc1 | -0.48
COc1cccc(C(=O)O[C@H]2CC[C@]3(C)C4=C(CCC3C2(C)C)[C@]2(C)CC[C@H]([C@H](C)CCCC(C)C)[C@@]2(C)CC4)c1 (stereo not given in full) | 0.0024

Experiment: small molecules captured by biotinylated probe aFGF2 – biochemical, small-molecule microarray, fluorescence 635/667, stem cell growth factor project, primary screen (AID 1067);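 note: measures binding of biotinylated aFGF2 protein to printed compounds on slides; z-score merges feature fluorescence and signal-to-noise across triplicate slides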
Conditions: higher = more signal

SMILES | composite z-score
O=c1cccc(CCc2ccccc2)o1 | -0.0909
COc1ccc([Si](C)(C)[C@H]2[C@H](CCn3cc(CCO)nn3)O[C@@]3(C(=O)N(Cc4ccc(N5CCOC5=O)cc4)c4ccccc43)[C@@H]2C)cc1 | -0.0158
C=CC[C@@H](OC(=O)Nc1ccc(OC)cc1)c1ccc(O)c2ccccc12 | -0.0364
CC(c1ccccc1)C(O)C1C=CC2C(=O)NC(=O)C2N1Nc1ccccn1 (stereo not given) | -0.044
CC(C)CNC(=O)[C@@H]1c2ccccc2C(=O)N(Cc2cc(C(F)(F)F)cc(C(F)(F)F)c2)[C@H]1c1ccc(CO)cc1 | 0.071
C[C@]1(C(=O)NCc2ccccc2)c2ccccc2C(=O)N(Cc2cc(F)cc(C(F)(F)F)c2)[C@H]1c1ccc(CO)cc1 | -0.0894
O=C1O[C@H](c2ccccc2)[C@H](c2ccccc2)N2[C@H]1[C@@H](C(=O)Nc1nc3ccccc3s1)[C@]1(C(=O)Nc3ccccc31)[C@H]2c1ccc(O)cc1 | -0.0516
CN(C)CCCNC(=O)[C@@]1(Cc2ccccc2I)c2ccccc2C(=O)N(Cc2ccccc2C(F)(F)F)[C@H]1c1ccc(CO)cc1 | -0.22
CCCCCN1CC=CC23O[C@@H]4C=CCOC(=O)[C@@H]4[C@H]2C(=O)N(CCCO)[C@@H]3C1=O (stereo not given in full) | -0.195
C=C(CCCC)/C(=C/C[C@H](OC(C)=O)c1ccc(CO)o1)c1cnc2ccccc2c1 | -0.0749
CC(C)NC(=O)[C@@]1(Cc2ccccc2I)c2ccccc2C(=O)N(Cc2ccccc2)[C@H]1c1ccc(CO)cc1 | -0.017
O=C1C2C=CC(C(O)c3ccc(B(O)O)cc3)N(Nc3ccccc3)C2C(=O)N1c1ccccc1 (stereo not given) | 0.0533
O=C1C[C@]2(c3ccc([N+](=O)[O-])cc3)C(=O)N(CC(F)(F)F)c3cc(CO)ccc3[C@H]2N1CC12CC3CC(CC(C3)C1)C2 | -0.101
N#Cc1ccc(NN2C(C(O)c3cccs3)C=CC3C(=O)N(c4ccccc4)C(=O)C32)cc1 (stereo not given) | 0.0887
COCCOC(=O)N1C(=O)[C@@]2(c3cc(C#CCNC(N)=O)ccc31)[C@H](C(=O)N1CCc3cc(OC)c(OC)cc3C1)[C@H]1C(=O)O[C@H](c3ccccc3)[C@H](c3ccccc3)N1[C@@H]2c1ccc(OCCO)cc1 | -0.0293
CC(=O)Nc1cc(Br)ccc1C(=O)O | 0.0308
C=CCOC(=O)[C@@H]1[C@H]2C(=O)O[C@H](c3ccccc3)[C@H](c3ccccc3)N2[C@H](c2ccc(OCCOC(=O)[C@@H]3C[C@@H]4C(=O)N[C@@H](Cc5ccccc5)C(=O)N4[C@@H]3c3cccc(OCCO)c3)cc2)[C@@]12C(=O)Nc1ccc(I)cc12 | -0.0566
[N-]=[N+]=NCc1ccccc1C[C@]1(C(=O)O)N=C(c2ccc(OCCCO)cc2)O[C@H]1c1ccccc1CN=[N+]=[N-] | -0.0474

SMILES | composite z-score
NCCCCCNC(=O)[C@H]1C[C@H]2C(=O)NCC(=O)N2[C@H]1c1cccc(OCCO)c1 | -0.0337
COc1cc2c(cc1OC)CN(C(=O)[C@@H]1[C@H]3C(=O)O[C@H](c4ccccc4)[C@H](c4ccccc4)N3[C@H](c3ccccc3OCCO)[C@@]13C(=O)Nc1ccc(C#CCNC(N)=O)cc13)CC2 | 0.0564
C=C(COC)C(=O)CC[C@H](OC(C)=O)c1cccc(OCCO)c1 | -0.0767
CCOC(=O)C[C@H]1[C@H](OC(=O)Cc2ccc3c(c2)OCO3)[C@@H](NC(=O)C2CCCCC2)c2cc(OCCCO)ccc2N1C(=O)Cc1ccc(OC)cc1 | -0.048
COCCOC(=O)N1C(=O)[C@@]2(c3cc(C#CCNC(N)=O)ccc31)[C@H](c1ccc(OCCO)cc1)N1[C@H](c3ccccc3)[C@H](c3ccccc3)OC(=O)[C@H]1[C@@H]2C(=O)N1CCc2cc(OC)c(OC)cc2C1 | -0.051
COCCOC(=O)N1C(=O)[C@@]2(c3cc(C#CC4(O)CCCCCC4)ccc31)[C@H](C(=O)N1CCCCCCC1)[C@H]1C(=O)O[C@H](c3ccccc3)[C@H](c3ccccc3)N1[C@@H]2c1ccccc1OCCO | 0.249
C=C(COC)/C(=C/C[C@H](OC(=O)c1ccncc1)c1cccc(OCCO)c1)c1cc(C(=O)OC)ccc1OC | -0.116
COc1c(C)cc(-c2cc3c(c(-c4ccc(Oc5ccccc5)cc4)n2)[Si](C(C)C)(C(C)C)OC3)cc1C | -0.147
CCOC(=O)C1=CCC(c2ccc(C#N)cc2)N(S(=O)(=O)c2ccc(C)cc2)C1 (stereo not given) | 0.165
CCOC(=O)C1=C[C@@H](C(C)C)N(S(=O)(=O)c2ccc(C)cc2)[C@H]1c1ccc(C(C)C)cc1 | -0.0647
CCOC(=O)C1=CCC(C(C)(C)C)N(S(=O)(=O)c2ccc(C)cc2)C1 (stereo not given) | 0.0954
CCCCC=C[C@@H](NC(=O)c1ccco1)c1ccccc1 | 0.0603
CC(C)(C)N1CC=CC23O[C@@H]4C=CCOC(=O)[C@@H]4[C@H]2C(=O)N(CCCCCO)[C@@H]3C1=O (stereo not given in full) | -0.159
O=C1C=CC(=O)[C@@H]2CC(COc3ccccc3)=C3[C@@H](CCc4ccccc4)OB(O)C[C@@H]3[C@H]12 | -0.132
Cc1ccccc1C(O)C1C=CC2C(=O)N(C)C(=O)C2N1N1CCCCC1 (stereo not given) | 0.108
CCOC(=O)C[C@H]1[C@H](OC(=O)c2ccc(C(=O)c3ccccc3)cc2)[C@@H](NC(=O)C2CCCCC2)c2cc(OCCCO)ccc2N1C(=O)c1ccccc1 | -0.0478
Cc1ccc(S[C@]2(C(=O)NCC(C)C)CC(=O)N(Cc3ccccc3Cl)[C@@H]2c2ccc(CO)cc2)cc1 | -0.151
COc1cccc(C(=O)O[C@H]2CC[C@]3(C)C4=C(CCC3C2(C)C)[C@]2(C)CC[C@H]([C@H](C)CCCC(C)C)[C@@]2(C)CC4)c1 (stereo not given in full) | -0.0425
